Records with an inconclusive call do not appear. Activity calls are given as the source filed them. Calls come from the whole dose curve; as a rule, active = well fitted inhibition curve with a large enough effect; inconclusive = small, poorly fitted or top-dose-only effect; inactive = flat fitted curve, though single readings scatter.
Columns and labels:
Experiment in all cases: qHTS profiling for inhibitors of Plasmodium falciparum proliferation (AID 504749); note: nearly all actives have a fitted effect of over 60% in size
Settings in all cases: P. falciparum in erythrocytes, SYBR Green DNA, 72 h; series mostly up to 28.7 µM
CP265 = test system: CP265
Outline: (§1)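 P. falciparum-infected erythrocytes (0.3% parasitemia, 2.5% hematocrit final) were exposed to compounds for 72 h at 37 C in 5% CO2, then lysed with SYBR Green buffer overnight at room temperature; parasite DNA fluorescence was normalized to artemisinin and DMSO controls.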

CP266 = test system: CP266
Outline: as §1

CP268 = test system: CP268
Outline: as §1

CP269 = test system: CP269
Outline: as §1

CP286 = test system: CP286
Outline: as §1

CP291 = test system: CP291
Outline: as §1

CP297 = test system: CP297
Outline: as §1

CP305 = test system: CP305
Outline: as §1

CP315 = test system: CP315
Outline: as §1

CP325 = test system: CP325
Outline: as §1

CP335 = test system: CP335
Outline: as §1

DFO2036 = test system: DFO2036
Outline: as §1

DIV14 = test system: DIV14
Outline: as §1

DIV17 = test system: DIV17
Outline: as §1

DIV30 = test system: DIV30
Outline: as §1

Dd2 = test system: Dd2
Outline: as §1

ECU = test system: ECU
Outline: as §1

FAB9 = test system: FAB9
Outline: as §1

GB4 = test system: GB4
Outline: as §1

HB3 = test system: HB3
Outline: as §1

ICS = test system: ICS
Outline: as §1

JCK = test system: JCK
Outline: as §1

N140 = test system: N140
Outline: as §1

P93_24 = test system: P93_24
Outline: as §1

P94_40 = test system: P94_40
Outline: as §1

PAD = test system: PAD
Outline: as §1

PC15 = test system: PC15
Outline: as §1

PC26 = test system: PC26
Outline: as §1

PC49 = test system: PC49
Outline: as §1

SC27B = test system: SC27B
Outline: as §1

TAB109 = test system: TAB109
Outline: as §1

TAB113 = test system: TAB113
Outline: as §1

TAB165 = test system: TAB165
Outline: as §1

W2 = test system: W2
Outline: as §1

Measured: Potency
Potency is the fitted concentration of half-maximal effect.

CC[C@]1([C@H]2O[C@@H]([C@@H]3O[C@](O)(CO)[C@@H](C)C[C@H]3C)C[C@H]2C)CC[C@@H]([C@]2(C)CC[C@@]3(C[C@@H](O)[C@@H](C)[C@@H]([C@H](C)[C@H](OC)[C@H](C)C(=O)O)O3)O2)O1
active: CP265 0.0316 µM | CP266 0.0536 µM | CP268 0.0379 µM | CP269 0.0338 µM | CP286 0.0224 µM | CP291 0.019 µM | CP297 0.0338 µM | CP305 0.0338 µM | CP315 0.0338 µM | CP325 0.0301 µM | CP335 0.019 µM | DFO2036 0.0355 µM | DIV14 0.0338 µM | DIV17 0.0269 µM | DIV30 0.0379 µM | Dd2 0.0398 µM | ECU 0.0501 µM | FAB9 0.0708 µM | GB4 0.0269 µM | HB3 0.0447 µM | ICS 0.02 µM | JCK 0.0708 µM | N140 0.0398 µM | P93_24 0.0447 µM | P94_40 0.0251 µM | PAD 0.0631 µM | PC15 0.0562 µM | PC26 0.0239 µM | PC49 0.0708 µM | SC27B 0.0501 µM | TAB109 0.0316 µM | TAB113 0.0501 µM | TAB165 0.112 µM | W2 0.019 µM

From PubChem BioAssay (NCATS)
